Compound activity from PubChem BioAssay.
A selection: hits, their analogues and other compounds. The true share with any hit is near 2.7%.
MRP resist rev: reverses drug resistance mediated by MRP. 85,000 compounds, 0.04% hits. AID 602. H69AR cells + 2 uM doxorubicin, CellTiter-Glo, 72 h. differential viability (reversal), % at 10 µM;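 active means viability drop by adding the cancer drug above about 55%, with treated viability meeting a 40% cutoff, limit read from the data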;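 further: larger differential means the compound sensitizes cells more to doxorubicin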
MRP1 act: activates MRP-1 | H69AR cells + doxorubicin, viability rescue, CellTiter-Glo | viability increase, % at 10 µM | 140,000 compounds, 0.61% hits;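 active means viability gain under doxorubicin at or above a set limit, the compound median plus 3 SD, cut at about 4.7% in these data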;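 further: MRP-1 overexpressing cells given doxorubicin 25 µM after compound pretreatment; 18-22 h compound pretreatment then 72 h with doxorubicin before readout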
ERb coact inh: blocks coactivator binding to human estrogen receptor beta | TR-FRET ER-beta LBD / SRC1-Cy5 peptide binding; receptor agonist-loaded with 1 µM estradiol | inhibition, % at 25.6 µM | AID 633 | 86,000 compounds, 1.3% hits | Q92731;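 active means compounds whose percent inhibition of the receptor-coactivator binding signal exceeds about 50% in the single-dose screen, limit read from the data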
ERa SRC1 pot: ER-alpha (human) coactivator binding potentiation; P03372; TR-FRET ERalpha-LBD/SRC-Cy5 coactivator binding, 2 h; 100 = basal binding, no effect; coactivator binding (% of control), % at 25.6 µM; 86,000 compounds, 1.3% hits; in the data active means activity above about 200%;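 further: binding measured in presence of low estradiol as agonist stimulus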
Target sequence (P03372 whole entry, looked up, the tested form may be a part): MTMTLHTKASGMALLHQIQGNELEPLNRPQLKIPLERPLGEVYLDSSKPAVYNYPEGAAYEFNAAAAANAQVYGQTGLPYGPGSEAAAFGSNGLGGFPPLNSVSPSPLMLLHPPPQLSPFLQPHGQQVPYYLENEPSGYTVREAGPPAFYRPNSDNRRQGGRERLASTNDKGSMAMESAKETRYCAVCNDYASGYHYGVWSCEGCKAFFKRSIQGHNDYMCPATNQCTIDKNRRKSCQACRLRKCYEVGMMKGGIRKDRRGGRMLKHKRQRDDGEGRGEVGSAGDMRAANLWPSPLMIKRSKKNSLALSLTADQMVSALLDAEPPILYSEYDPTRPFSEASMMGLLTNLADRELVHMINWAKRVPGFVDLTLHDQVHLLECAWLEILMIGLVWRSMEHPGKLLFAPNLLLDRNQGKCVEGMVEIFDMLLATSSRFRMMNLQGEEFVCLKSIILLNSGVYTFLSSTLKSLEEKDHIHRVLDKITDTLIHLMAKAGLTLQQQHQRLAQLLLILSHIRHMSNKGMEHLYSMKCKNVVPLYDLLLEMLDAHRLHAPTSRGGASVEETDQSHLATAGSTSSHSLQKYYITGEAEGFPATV
ERa coact inh: ER-alpha (human) coactivator binding inhibition; TR-FRET ER-alpha LBD / SRC-1 peptide, estradiol-bound; P03372; AID 629; 86,000 compounds, 1.7% hits; inhibition, % at 25.6 µM; in the data active means inhibition above about 50%
A number is an active result; n = inactive; x = not tested or not shown; [ ] = another dose, or the depositor's remark.

SMILES	MRP resist rev	MRP1 act	ERb coact inh	ERa SRC1 pot	ERa coact inh
CC12CCC(=O)N1C(C(=O)OCC(=O)Nc1sccc1C#N)CS2 (centres undefined)	n	n	68.4	n	91.0[fluorescence artefact?]
CC1CC(C)CN(S(=O)(=O)c2ccc(C(=O)Nc3sccc3C(N)=O)cc2)C1 (centres undefined)	n	n	n	253[fluorescence artefact?]	n
COc1ccc2c(c1)CC/C(=C\c1ccc(OC)c(Cn3nc(C)cc3C)c1)C2=O	x	n	n	n	52
CC(=O)Oc1c(C)cc(Cl)cc1C(=O)Nc1ccc([N+](=O)[O-])cc1Cl	x	n	x	x	x
CC1(C)Cc2c(C#N)c(SCc3ccccc3)nc(N3CCOCC3)c2CO1	n	n	n	n	n
CCOc1ccc(NC(=O)c2oc3ccccc3c2NC(=O)C(C)C)cc1	n	x	n	n	n
NC(=O)c1oc2ccccc2c1NC(=O)c1ccc(F)cc1	x	n	x	x	x
Cc1ccc2c(c1)c1c3n2CCN(C(=O)CN2CCN(C)CC2)C3CCC1 (centres undefined)	n	n	n	n	n
Cc1ccc2cc3cc(C(=O)NCCCN4CCc5ccccc5C4)oc3nc2c1	n	n	n	n	n
Cc1ccc(S(=O)(=O)N(C)C)cc1NC(=O)CN1C(=O)NC2(CCCc3ccccc32)C1=O (centres undefined)	x	n	x	x	x
C=CCN(C(=O)Nc1ccc(Cl)cc1)C1CC(=O)N(c2ccc(OC)cc2)C1=O (centres undefined)	n	6.6	n	n	n
COc1ccc2c(Cl)c(C(=O)NN)sc2c1	x	n	x	x	x
N/C(Cc1ccccc1)=N\OC(=O)c1cccc2ccccc12	x	n	x	x	x
Cc1ccc(C(=O)NNC(=O)c2cccc(S(=O)(=O)N3CCN(c4ccccc4)CC3)c2)cc1	x	n	x	x	x
CC1=NN(c2cccc(C(=O)O)c2)C(=O)/C1=C\C=C\c1ccco1	n	n	88.6[fluorescence artefact?]	n	82.8[fluorescence artefact?]
CC(=O)NC(CC(=O)NC12CC3CC(CC(C3)C1)C2)c1ccccc1 (centres undefined)	x	n	x	x	x
O=C(OCc1cc(=O)n2cc(Br)ccc2n1)C1COc2ccccc2O1 (centres undefined)	n	n	n	n	n
Cc1ccc(C2C(/C=C3/SC(=S)NC3=O)=C(c3cccs3)Oc3ccccc32)cc1 (centres undefined)	n	n	n	n	n
Cc1ccc(-c2nnc3ccc(SCC(=O)N4CCc5ccccc54)nn23)cc1	n	n	n	238[fluorescence artefact?]	n
NC1=NC(=O)/C(=C/c2cn(CCC(=O)O)nc2-c2ccc(F)cc2)S1	x	n	x	x	x
CCn1c(=O)c2cc(C(=O)Nc3cc(C)on3)sc2c2ccccc21	n	n	n	n	54.4[fluorescence artefact?]
COc1cc(NC(=O)c2ccccc2-c2ccccc2)cc(OC)c1	x	n	x	x	x
O=c1oc(-c2ccc(Br)o2)nc2ccccc12	n	n	n	n	n
O=C(Nc1nc(-c2ccco2)c(-c2ccco2)s1)C1CC(=O)N(c2ccc3c(c2)OCCO3)C1 (centres undefined)	n	n	70.5[fluorescence artefact?]	n	n
CN1CCc2c(sc3c2c(=O)n(-c2ccccc2)c2nnc(SCc4ccc(Cl)cc4)n32)C1	n	n	n	314	n
SMILES	MRP resist rev	MRP1 act	ERb coact inh	ERa SRC1 pot	ERa coact inh
CCOc1ncccc1C(=O)OCC(=O)Nc1cc(C)ccc1C	n	n	n	n	n
Cc1cnn(-c2ccc3nnc(-c4ccc(Cl)cc4)n3n2)c1	n	n	n	329[fluorescence artefact?]	n
COc1ccc(OC)c(NC(=O)C2CCN(c3cc(-c4ccccc4)nc4ncnn34)CC2)c1	n	n	56[fluorescence artefact?]	n	n
Cc1cc(C(=O)c2ccc(C(C)(C)C)cc2)c(NC(=O)CCl)s1	x	n	x	x	x
Cc1nnc(NC(=O)C(C)Oc2ccc3c(C)cc(=O)oc3c2)s1 (centres undefined)	n	7.7	n	n	n
N#Cc1cc2c(nc1SCc1ccccc1)CCC2	n	n	59[fluorescence artefact?]	283[fluorescence artefact?]	55[fluorescence artefact?]
CC(C)CNC(=O)COc1ccc2c3c(c(=O)oc2c1)CCC3	x	n	x	x	x
O=c1oc2ccccc2n1CCn1c2ccccc2c2nc3ccccc3nc21	n	n	n	n	77.0
O=C(CSc1nnc(-c2ccccc2)o1)c1ccc2c(c1)OCCO2	n	n	n	n	n
CCc1ccc(Cn2nnc(C(=O)NCc3ccccc3OC)c2N)cc1	n	n	n	206	n
O=C(Nc1ccc(F)cc1)N1CCOCC1	n	n	n	n	n
COc1ccc(C(=O)Nc2nc3c(s2)Cc2cc(OC)ccc2-3)cc1	n	n	55	n	95[fluorescence artefact?]
O=C(Cn1nnc(-c2cccs2)n1)N1c2ccccc2Sc2ccc(C(F)(F)F)cc21	n	n	n	n	n
CCOC(=O)Nc1ccc(OC)cc1S(=O)(=O)N1CCCCC1	n	n	74[fluorescence artefact?]	n	74[fluorescence artefact?]
